Assay results published in the OligoGym collection.

target: OTOP1; test: pooled miR-30 sensor sort-seq; sequence = guide strand; conditions: shRNA
Also: reference of the scale not given here.

Row | Sequence | sensor-assay potency score (higher = more potent)
1 | TGATACTCTATGTTGAAGGGGT | 0.574
2 | TAGAACATGATGAGTGCCGACT | -0.938
3 | TTGCAGACTGTGACCACCCGAA | 0.116
4 | AAAACTGTTGTTATGTTCCCAA | -0.801
5 | TTGAGTTGGTGCTTTGACTCAT | 0.454
6 | AAACAATGTGATACTACCGCGC | -0.348
7 | TTGGTGCTTTGACTCATTGAGG | -1.32
8 | TTCCTCAGGACTTTTCTCTTGG | 0.566
9 | TTGAACTGCATCTTCTGGTGCT | 0.911
10 | AAGCACAGCAGGTCGCTCTTGC | 0.0599
11 | TTGCAGAGGAACAAGAAGGCTG | -0.195
12 | TCGTCTATCCTGTAAATCCGGA | -0.834

target: OTOP2; test: as above; conditions: shRNA

Row | Sequence | sensor-assay potency score (higher = more potent)
13 | TTGGTGCACAGATTCATCCACC | -1.03
14 | TTGAACCTCGTAGATGATGAAG | -1.6
15 | AAGCAGACAATGTTGAAGCTGT | 0.428
16 | TCCACCTCCACTGTGTTGCTGA | -0.748
17 | TAGAAGAGGATCCAGAGCGTTG | -1.26
18 | TCGATGATAAACATGTTCTGGA | 0.252
19 | TAGAAATCCACCTCCACTGTGT | 0.657
20 | TTGGTGGTGAGTGTGAACATGA | -0.459
21 | ATCCACAGAATGACATTGCAGA | -0.488
22 | TTGCCAGCAGCATCATCGCAGT | -1.22
23 | TTCCACATGACATACAGCATGG | -1.01
24 | TAGATGACCAGGGCCTGCCTGG | -1.42
